Experimental data taken from PubChem BioAssay (NCATS).
Results filed as inconclusive are left out. Calls of active or inactive are those of the source. The call rests on the fitted dose curve; in most records, active means well fitted cell-killing curve with a large enough effect; inconclusive means small, poorly fitted or top-dose-only effect, or effect the other way; inactive means no such curve, though single readings can be large or run the other way.

Test: Viability qHTS for spleen associated tyrosine kinase inhibitor (SYKi) naive MV4-11 cells (AID 1963823); further: nearly all actives have a fitted effect of over 40% in size
Settings: MV4-11 AML viability, CellTiter-Glo luminescence, 72 h; series mostly up to 45 µM; viability (% of control): at the top concentration
Summary of the method: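 In this viability screen, compounds acted on SYK inhibitor naive MV4-11 cells for three days (72 hr, 37 C). Remaining viable cells were measured by CellTiter-Glo luminescence following a 10 min room-temperature development.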
Potency means the concentration at half of the fitted maximal effect.

Structure (SMILES)	viability (% of control)	Potency
CC(=O)C12OC(C)(C)OC1CC1C3CCC4=CC(=O)C=CC4(C)C3(F)C(O)CC12C (stereo not given)	121% (inactive)	
COc1c2c(c(C)c3c1C(=O)OC3)OC1(C)CC(O)C34OC(OC)(CCC3(C)C1C2)OC4(C)CO (stereo not given)	55.7% [at 17.3 µM] (inactive)	
N#C/C(=C\c1ccc(O)c(O)c1)C(=O)NCCCc1ccccc1		8.2 µM (active)
CC(C)Oc1ccc(-c2nc(-c3cccc4c3CCC4NCCC(=O)O)no2)cc1C#N (stereo not given)	73% (inactive)	
C1CCN2CC3C[C@@H](CN4CCCC[C@@H]34)[C@H]2C1	99.2% (inactive)	
Cc1oc2nc3c(c(NC(=O)CN4CCCC4=O)c2c1C)CCCC3	84.7% (inactive)	
Cc1c(Cl)cccc1S(=O)(=O)Nc1nc(NCCc2ccccc2)nc2c1CN(Cc1ccccc1)CC2		16.4 µM (active)
CCNC(=O)[C@@H]1CCCN1C(=O)[C@H](CCCN=C(N)N)NC(=O)[C@H](CC(C)C)NC(=O)[C@@H](C)NC(=O)[C@H](Cc1ccc(O)cc1)NC(=O)[C@H](CO)NC(=O)[C@H](Cc1c[nH]c2ccccc12)NC(=O)[C@H](Cc1cnc[nH]1)NC(=O)[C@@H]1CCC(=O)N1	75.4% [at 17.3 µM] (inactive)	
COc1ccc(CCC(=O)c2c(O)cc(O[C@@H]3O[C@H](CO)[C@@H](O)[C@H](O)[C@H]3O[C@@H]3O[C@@H](C)[C@H](O)[C@@H](O)[C@H]3O)cc2O)cc1O	73.7% (inactive)	
COC(=O)c1cc(CN2CCN(C(=N)N)CC2)cc(C(=O)N2CCN(C(=O)c3ccc(C(=N)N)cc3)CC2)c1	116% (inactive)	
CC1CCCC[C@H]2C(=O)C=C[C@H](O)[C@@H]2CC(=O)O1 (stereo not given in full)		0.731 µM (active)
C/C(=C\CCC(C)(O)c1ccc(C)cc1)C(=O)O (stereo not given)	79.9% (inactive)	
O=C(O[C@H]1[C@@H]2C[C@@H]3OC[C@](O)([C@@H]1Cl)[C@H]2C(O[C@@H]1O[C@H](CO)[C@@H](O)[C@H](O)[C@H]1O)O3)c1ccc(O)c(O)c1 (stereo not given in full)	80.1% [at 17.3 µM] (inactive)	
COc1cc(C(O)C(CO)Oc2ccc(CCCO[C@@H]3O[C@@H](C)[C@H](O)[C@@H](O)[C@H]3O)cc2OC)ccc1O (stereo not given in full)	84% [at 17.3 µM] (inactive)	
C=C1CC23CC1CCC2C12OC(=O)C(C)(C(O)C(O)C1O)C2C3C(=O)O (stereo not given)	74.8% (inactive)	
COc1ccc(CN2C(=O)C(=O)c3cc(S(=O)(=O)N4CCC[C@H]4COc4cccnc4)ccc32)cc1	90.3% (inactive)	
CC(=O)c1ccc2c(c1)[C@H](NC(=O)c1ccc(F)c(Cl)c1)[C@H](O)C(C)(C)O2	85.7% (inactive)	
C[C@H](O)[C@H](O)[C@H]1CNc2nc(N)[nH]c(=O)c2N1	77% (inactive)	
COc1ccc2c(c1)[C@@H]1C[C@]1(C(=O)N1[C@@H]3CC[C@H]1CN(C)C3)Cn1c-2c(C2CCCCC2)c2ccc(C(=O)NS(=O)(=O)N(C)C)cc21		11.6 µM (active)
CC(C)(C)c1ccc(C(=O)Nc2cn3cc(-n4ccnc4)ccc3n2)cc1		1.84 µM (active)

Structure (SMILES)	viability (% of control)	Potency
CC(=O)c1c(C)cccc1O[C@@H]1O[C@H](CO)[C@@H](O)[C@H](O)[C@H]1O	89.5% (inactive)	
CC1(C)CC2C3=CCC4C5(C)CCC(OC6OC(CO)C(O)C(OC7OC(CO)C(O)C(OC8OC(CO)C(O)C(OC9OC(COC%10OC(CO)C(O)C(O)C%10O)C(O)C(O)C9O)C8O)C7O)C6O)C(C)(C)C5CCC4(C)C3(C)CCC2(C(=O)O)CC1O (stereo not given)	81.7% [at 9.25 µM] (inactive)	
CCCCC/C=C\C/C=C\CCCCCCCC(=O)NC(C)c1ccccc1 (stereo not given)		11.9 µM (active)
COC(=O)C12CCC(C)C(C)C1C1=CCC3C4(C)CCC(OC(C)=O)C(C)(C)C4CCC3(C)C1(C)CC2 (stereo not given)	77.3% [at 17.3 µM] (inactive)	
C=CC1(C)CC(OC(=O)/C(C)=C\COC(C)=O)C(C(=C)C(=O)O)C(O)C1C(=C)CO (stereo not given)	89.8% [at 17.3 µM] (inactive)	
COc1cc(/C=C/C(=O)O[C@@H]2C[C@@](O)(C(=O)O)C[C@@H](O)[C@@H]2O)ccc1O	79.9% (inactive)	
CN1CCc2cccc3c2[C@H]1Cc1ccc(O)c(O)c1-3		5.96 µM (active)
C/C1=C\C[C@H](O[C@@H]2O[C@H](CO)[C@@H](O)[C@H](O)[C@H]2O)/C(C)=C/[C@H]2OC(=O)[C@H](C)[C@@H]2CC1	93.2% [at 17.3 µM] (inactive)	
CCCCc1nc(C)c(CC(=S)N(C)C)c(=O)n1Cc1ccc(-c2ccccc2-c2nn[nH]n2)cc1	77.7% (inactive)	
C/C=C(\C)[C@@H]1C(C)=C[C@@H]2[C@H]([C@@H]1/C=C/C=C/C(=O)O)[C@@H](C)CC[C@@H]2O		6.4 µM (active)
CC1(C)CC[C@]2(C(=O)O[C@@H]3O[C@H](CO)[C@@H](O)[C@H](O)[C@H]3O)CC[C@]3(C)C(=CCC4[C@@]5(C)CC[C@H](O[C@@H]6O[C@H](C(=O)O)[C@@H](O[C@@H]7O[C@H](CO)[C@@H](O)[C@H](O)[C@H]7O)[C@H](O)[C@H]6O)C(C)(C)C5CC[C@]43C)C2C1 (stereo not given in full)	78.7% [at 9.25 µM] (inactive)	
CC(C)n1nc(-c2ccc(NC(=O)Nc3cccc(C(F)(F)F)c3)cc2)c2c(N)ncnc21	4.49% (inactive)	
Cc1cc(O)c(C(C)C)cc1O[C@@H]1O[C@H](CO)[C@@H](O)[C@H](O)[C@H]1O	84.5% (inactive)	
CO[C@H]1O[C@@H]2O[C@]3(C)CC[C@H]4[C@H](C)CC[C@@H]([C@H]1C)[C@@]24OO3		1.84 µM (active)
CCCCNc1ncc2c(-c3ccc(S(=O)(=O)N4CCOCC4)cc3)nn(C3CCC(O)CC3)c2n1 (stereo not given)		0.0184 µM (active)
C=C1C[C@]23C[C@H]1CC[C@H]2[C@@]1(C)CCC[C@@]2(C)C(=O)O[C@@H]([C@@H]3O)[C@@H]12	62.6% (inactive)	
CC1(C)C[C@H]2C=C(C=O)[C@]3(C(=O)O)C[C@]3(C)[C@H]2C1	91.1% (inactive)	
N#C/C(=C1/Nc2ccccc2S1)c1ccnc(OCc2ccc(CN3CCOCC3)cc2)n1		10.5 µM (active)
CC1=CC2=C(C)C(=O)[C@](C)(O)[C@H](O)C2=CO1	75.2% (inactive)	
COC(=O)C1=CO[C@@H](O[C@@H]2O[C@H](CO)[C@@H](O)[C@H](O)[C@H]2O)[C@H]2[C@@H]1C=C[C@]21C=C([C@H](C)OC(=O)/C=C/c2ccc(O[C@@H]3O[C@H](CO)[C@@H](O)[C@H](O)[C@H]3O)cc2)C(=O)O1	85.7% [at 17.3 µM] (inactive)	
